# Results taken from PubChem BioAssay (Tox21).
# Values without a mark were called inactive. Results filed as inconclusive are left out. A call without a number means that no potency is given here. Active and inactive are the calls of the source. Unless noted, calls follow the shape of the full dose curve.
# Assays:
# [1] = Nuclear factor erythroid 2-related factor 2/antioxidant responsive element (Nrf2/ARE) small molecule agonists: qHTS cell viability counter screen in human keratinocytes (AID 1919968; active = well fitted curve in the direction sought with a large enough effect in the repeat runs; an effect the other way counts as inactive or inconclusive; also: nearly all actives have a fitted effect of over 55% in size; also: potency is read from the fitted curve at half-maximal effect)
# In short: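 Fluorescence read-out from CellTiter-Fluor after 1 h at 37 C. Wells held HaCaT-derived ARE-luciferase reporter cells (1,500/well) treated 23 h with DMSO-dissolved compounds. Run in the same wells as the luciferase agonist read.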
# [2] = Nuclear factor erythroid 2-related factor 2/antioxidant responsive element (Nrf2/ARE) small molecule agonists: luciferase reporter gene qHTS assay in human keratinocytes (AID 1919969); also: nearly all actives have a fitted effect of over 35% in size; also: potency is read from the fitted curve at half-maximal effect
# [3] = target: KiSS-1 receptor (Homo sapiens) (UniProt Q969F8); assay: Human kisspeptin (KISS1R) small molecule agonists, calcium flux assay in KISS1R-HEK293 cells (AID 1920064; active = well fitted curve in the direction sought with a large enough effect in the repeat runs; an effect the other way counts as inactive or inconclusive)
# In short: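 Calcium flux read-out: kinetic fluorescence at Ex/Em=480/540, 1 s intervals over 3 min, after pin-tool compound addition to dye-loaded KISS1R-HEK293 cells. Fifteen concentrations, triplicates.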
# [4] = G protein-coupled receptor (GPCR) small molecule agonists, calcium flux assay: HEK293 wild type cell line counter screen (AID 1920065)
# In short: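 Agonist mode; 18 h seeding at 37 C, 1 h dye load at 37 C; compounds pinned from DMSO, ATP as positive control; kinetic fluorescence 480/540 nm, 3 min, 1 s reads; 15 concentrations, triplicate.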
# [5] = p53 small molecule agonists, cell-based qHTS assay with rat liver microsomes (AID 1963578)
# In short: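 Metabolic activation is supplied by rat liver microsomes with NADPH (each 0.5 mg/mL final). p53RE-bla cells incubate with compound 16 h at 37 C; reporter activity is measured by LiveBLAzer fluorescence.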
# [6] = p53 small molecule agonists, cell-based qHTS assay with human liver microsomes: qHTS cell viability counter screen (AID 1963579); also: nearly all actives have a fitted effect of over 45% in size
# In short: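 After the 460/530 nm beta-lactamase read, CellTiter-Glo was added to the same wells and luminescence measured after 30 min at room temperature, giving viability of p53RE-bla cells treated 16 h with compounds plus microsomes and NADPH.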
# [7] = p53 small molecule agonists, cell-based qHTS assay with rat liver microsomes: qHTS cell viability counter screen (AID 1963580); also: nearly all actives have a fitted effect of over 45% in size
# In short: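 Luminescent ATP readout (CellTiter-Glo, 30 min at room temperature) reports viability of p53RE-bla HCT-116 cells after 16 h at 37 C with test compounds under metabolic activation by rat liver microsomes and NADPH at 0.5 mg/mL final each.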
# [8] = p53 small molecule agonists, cell-based qHTS assay: qHTS cell viability counter screen (AID 1963581); also: nearly all actives have a fitted effect of over 45% in size
# In short: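 Cytotoxicity read-out: ATP-based luminescence (CellTiter-Glo, 30 min RT) measured in the same wells as the p53 reporter assay, HCT-116 p53RE-bla cells, 16 h compound exposure at 37 C.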
# [9] = p53 small molecule agonists, cell-based qHTS assay (AID 1963582; active = well fitted activation curve with a large enough effect in the signal ratio in the repeat runs, not every such curve was filed as active; the % refers to the signal ratio)
# In short: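 Fluorescence intensity read-out of a beta-lactamase reporter under a p53 response element. Cells were exposed to DMSO-dissolved compounds for 16 h at 37 C, then developed with FRET substrate for 2 h at RT.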
# [10] = target: 5-hydroxytryptamine receptor 2A (Homo sapiens) (UniProt P28223); assay: 5-hydroxytryptamine receptor 2A (HTR2A) small molecule antagonists, cell-based qHTS assay (AID 1963586); also: nearly all actives have a fitted effect of over 45% in size
# In short: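 CHO cells stably expressing human HTR2A were plated for 18 h at 37 C, then loaded with calcium dye for 1 h. Compounds were preincubated 5 min at room temperature before DOI (4 nM solution) was added. Kinetic fluorescence was read for 3 min.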
# [11] = target: 5-hydroxytryptamine receptor 2A (Homo sapiens) (UniProt P28223); assay: 5-hydroxytryptamine receptor 2A (HTR2A) small molecule agonists, cell-based qHTS assay (AID 1963587); also: nearly all actives have a fitted effect of over 30% in size; also: potency is read from the fitted curve at half-maximal effect
# In short: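 HTR2A-CHO cells, plated 18 h at 37 C/5% CO2, dye-loaded 1 h at 37 C; compounds in DMSO added by pin tool (agonist mode). Intracellular calcium flux read as kinetic fluorescence on FDSS over 2 min at 1 s intervals.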
# [12] = target: Muscarinic acetylcholine receptor M1 (Homo sapiens) (UniProt P11229); assay: Cholinergic receptor muscarinic 1 (CHRM1) small molecule antagonists, cell-based qHTS assay (AID 1963588); also: nearly all actives have a fitted effect of over 40% in size; also: potency is read from the fitted curve at half-maximal effect
# In short: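 Compounds were tested at 15 concentrations in three independent runs. Dye-loaded CHRM1-CHO cells were exposed 5 min at room temperature before stimulation by acetylcholine added at 50nM. Intracellular calcium was read kinetically on FDSS for 3 min.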
# [13] = target: Muscarinic acetylcholine receptor M1 (Homo sapiens) (UniProt P11229); assay: Cholinergic receptor muscarinic 1 (CHRM1) small molecule agonists, cell-based qHTS assay (AID 1963589); also: nearly all actives have a fitted effect of over 35% in size
# In short: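 Calcium flux read-out: kinetic fluorescence at 1 sec intervals after pin-tool compound addition to dye-loaded CHRM1-CHO cells (human M1). Agonist mode; 15 concentrations tested in triplicate independent runs.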
# [14] = target: Beta-2 adrenergic receptor (Homo sapiens) (UniProt P07550); assay: Adrenergic beta2 receptor (ADRB2) small molecule antagonists, cell-based qHTS assay (AID 1963592); also: series mostly up to about 92 µM; nearly all actives have a fitted effect of over 50% in size
# In short: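 Assay format: CHO-ADRB2 cells, 18-20hr seeding at 37C/5% CO2, then compound plus 1nM isoproterenol agonist mix for 0.5hr RT. Homogeneous time-resolved fluorescence cAMP detection after 1hr, expressed as 665/615 nm ratio.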
# [15] = target: D(2) dopamine receptor (Homo sapiens) (UniProt P14416); assay: Dopamine D2 receptor (DRD2) small molecule agonists, cell-based qHTS assay (AID 1963594); also: nearly all actives have a fitted effect of over 35% in size
# In short: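 HEK293 cells stably expressing DRD2 were cultured 24 h at 37 C, then given Ro20-1724 (0.1 mM final) and compounds for 10 min at room temperature. NKH477 (200nM) was then added for 30 min. cAMP was read by HTRF.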
# [16] = target: D(2) dopamine receptor (Homo sapiens) (UniProt P14416); assay: Dopamine D2 receptor (DRD2) small molecule antagonists, cell-based qHTS assay (AID 1963595; active = well fitted inhibition curve with a large enough effect in the signal ratio in the repeat runs, with a control signal flat; the % refers to the signal ratio; also: potency is read from the fitted curve at half-maximal effect)
# In short: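 DRD2-HEK293; 0.1 mM Ro20-1724; cpd 10 min RT; NKH477 200 nM + quinpirole 12 nM, 30 min RT; HTRF cAMP (cAMP-d2/anti-cAMP cryptate), 665/620 nm ratio after 1 h.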
# [17] = p53 small molecule agonists, cell-based qHTS assay with human liver microsomes (AID 1963577);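 also: p53 response element beta-lactamase reporter cells with liver microsomes plus NADPH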
# In short: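 Steps: plate p53RE-bla cells, incubate 5 h at 37 C; add compound in DMSO; add microsomes (0.5 mg/mL final) and NADPH (0.5 mg/mL final); incubate 16 h at 37 C; add LiveBLAzer, 2 h RT; read fluorescence.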
# [18] = cAMP Responsive Elements (CRE) small molecule agonists, cell-based qHTS assay (AID 1963590)
# In short: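 Beta-lactamase reporter readout: LiveBLAzer B/G FRET substrate, 2 h at room temperature, added after 3 h compound treatment of CRE-bla HEK 293T cells at 37 C/5% CO2.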
# [19] = cAMP Responsive Elements (CRE) small molecule antagonists, cell-based qHTS assay (AID 1963591; active = well fitted inhibition curve with a large enough effect in the signal ratio in the repeat runs, not every such curve was filed as active; the % refers to the signal ratio)
# In short: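 HEK293T CRE-bla; 18 h preincubation; compound pin-transfer; NKH477 0.25 uM final, 3 h, 37 C; LiveBLAzer FRET substrate 2 h RT.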
# Chain of Muscarinic acetylcholine receptor M1 (Homo sapiens) (P11229 whole entry, looked up): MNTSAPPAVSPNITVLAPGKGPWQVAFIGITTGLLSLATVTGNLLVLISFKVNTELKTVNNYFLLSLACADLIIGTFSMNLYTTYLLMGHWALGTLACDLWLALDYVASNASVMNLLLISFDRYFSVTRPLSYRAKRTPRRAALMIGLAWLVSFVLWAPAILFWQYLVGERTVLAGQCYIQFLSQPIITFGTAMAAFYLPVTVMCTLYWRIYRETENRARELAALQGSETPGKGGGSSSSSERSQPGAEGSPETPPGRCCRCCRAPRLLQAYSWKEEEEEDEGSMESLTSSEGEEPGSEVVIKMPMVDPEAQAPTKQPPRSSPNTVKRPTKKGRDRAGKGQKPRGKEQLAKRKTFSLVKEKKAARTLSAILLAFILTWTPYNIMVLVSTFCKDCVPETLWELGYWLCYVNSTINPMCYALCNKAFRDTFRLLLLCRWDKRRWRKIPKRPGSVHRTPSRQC
# Chain of 5-hydroxytryptamine receptor 2A (Homo sapiens) (P28223 whole entry, looked up): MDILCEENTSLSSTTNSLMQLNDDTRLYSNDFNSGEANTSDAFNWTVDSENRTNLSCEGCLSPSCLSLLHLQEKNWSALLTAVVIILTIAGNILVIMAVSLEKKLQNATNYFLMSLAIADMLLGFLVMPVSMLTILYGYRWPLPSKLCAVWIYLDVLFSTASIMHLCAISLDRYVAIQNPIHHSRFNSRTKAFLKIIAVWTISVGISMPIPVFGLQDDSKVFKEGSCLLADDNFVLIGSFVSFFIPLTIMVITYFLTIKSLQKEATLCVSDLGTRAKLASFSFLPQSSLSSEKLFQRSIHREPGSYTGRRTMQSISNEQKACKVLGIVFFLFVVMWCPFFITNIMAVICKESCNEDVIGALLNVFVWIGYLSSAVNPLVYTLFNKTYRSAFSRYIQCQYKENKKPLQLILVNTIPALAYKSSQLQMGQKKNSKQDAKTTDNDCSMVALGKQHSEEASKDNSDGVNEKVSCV
# Chain of D(2) dopamine receptor (Homo sapiens) (P14416 whole entry, looked up): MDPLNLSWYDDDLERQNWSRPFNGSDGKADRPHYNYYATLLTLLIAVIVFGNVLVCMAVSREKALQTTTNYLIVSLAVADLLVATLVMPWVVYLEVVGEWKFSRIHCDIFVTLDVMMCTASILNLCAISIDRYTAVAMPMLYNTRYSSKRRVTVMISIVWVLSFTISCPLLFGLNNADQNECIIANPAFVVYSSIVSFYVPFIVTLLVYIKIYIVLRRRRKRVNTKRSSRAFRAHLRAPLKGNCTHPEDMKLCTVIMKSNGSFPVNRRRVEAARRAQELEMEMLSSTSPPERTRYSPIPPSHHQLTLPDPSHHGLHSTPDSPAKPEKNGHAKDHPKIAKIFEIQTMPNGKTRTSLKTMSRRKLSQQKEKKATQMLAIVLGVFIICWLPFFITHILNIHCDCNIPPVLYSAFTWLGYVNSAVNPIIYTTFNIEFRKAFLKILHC
# Chain of Beta-2 adrenergic receptor (Homo sapiens) (P07550 whole entry, looked up): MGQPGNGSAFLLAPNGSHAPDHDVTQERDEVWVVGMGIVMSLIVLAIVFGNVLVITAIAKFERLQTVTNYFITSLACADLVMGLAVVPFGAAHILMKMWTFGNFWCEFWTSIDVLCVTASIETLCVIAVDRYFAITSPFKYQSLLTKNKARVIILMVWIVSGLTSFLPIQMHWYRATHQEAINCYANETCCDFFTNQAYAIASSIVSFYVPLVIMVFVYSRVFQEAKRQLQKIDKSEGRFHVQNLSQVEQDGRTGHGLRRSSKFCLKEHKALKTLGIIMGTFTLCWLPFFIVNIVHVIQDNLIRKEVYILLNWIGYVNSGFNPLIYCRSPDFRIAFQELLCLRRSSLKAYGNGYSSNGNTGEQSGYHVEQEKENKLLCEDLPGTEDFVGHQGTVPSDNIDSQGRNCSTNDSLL
# Chain of KiSS-1 receptor (Homo sapiens) (Q969F8 whole entry, looked up): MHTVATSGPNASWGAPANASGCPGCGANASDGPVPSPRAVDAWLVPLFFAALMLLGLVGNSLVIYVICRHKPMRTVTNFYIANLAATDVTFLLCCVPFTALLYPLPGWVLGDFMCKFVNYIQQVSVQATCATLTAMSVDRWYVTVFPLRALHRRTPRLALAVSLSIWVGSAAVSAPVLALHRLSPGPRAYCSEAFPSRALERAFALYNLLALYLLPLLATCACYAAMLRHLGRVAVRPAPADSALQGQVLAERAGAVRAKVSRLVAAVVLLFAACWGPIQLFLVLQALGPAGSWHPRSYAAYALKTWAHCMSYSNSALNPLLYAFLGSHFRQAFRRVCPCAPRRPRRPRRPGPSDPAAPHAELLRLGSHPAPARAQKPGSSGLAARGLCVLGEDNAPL
Structure (SMILES),Potency [1],Potency [2],Potency [3],Potency [4],Potency [5],Potency [6],Potency [7],Potency [8],Potency [9],Potency [10],Potency [11],Potency [12],Potency [13],Potency [14],Potency [15],Potency [16],Potency [17],Potency [18],Potency [19]
COc1cccc(C(=O)NN(C(=O)c2cc(C)cc(C)c2)C(C)(C)C)c1C,inactive,inactive,inactive,inactive,inactive,inactive,inactive,inactive,inactive,inactive,inactive,14.9 µM (active),inactive,inactive,inactive,inactive,,,
Nc1nc(N)nc(N)n1,inactive,inactive,inactive,inactive,,inactive,inactive,,inactive,inactive,inactive,inactive,inactive,inactive,inactive,inactive,inactive,inactive,inactive
CCOC(=O)C(Cl)C(C)=O (stereo unspecified),inactive,inactive,inactive,inactive,inactive,inactive,inactive,inactive,inactive,inactive,,4.26 µM (active),inactive,inactive,inactive,inactive,inactive,inactive,inactive
CC(=O)[C@H]1CC[C@H]2[C@@H]3CC[C@H]4C[C@H](O)CC[C@]4(C)[C@H]3C(=O)C[C@]12C,inactive,inactive,inactive,inactive,inactive,,inactive,inactive,inactive,inactive,inactive,inactive,inactive,inactive,inactive,inactive,inactive,inactive,
O=C(NC(=O)c1cc(F)c(F)cc1Cl)Nc1cc(F)ccc1N1CCC(C(=O)O)CC1,inactive,inactive,inactive,inactive,inactive,inactive,inactive,inactive,,inactive,inactive,inactive,inactive,inactive,inactive,inactive,inactive,,
O=S(=O)(C(Cl)(Cl)Cl)C(Cl)(Cl)Cl,24.3 µM (active),8.63 µM (active),inactive,inactive,inactive,inactive,,inactive,,,49 µM (active),inactive,inactive,inactive,,inactive,inactive,,inactive
CCOC(=O)CC(=O)CCl,inactive,68.6 µM (active),inactive,inactive,inactive,inactive,inactive,inactive,,inactive,inactive,inactive,inactive,inactive,inactive,inactive,inactive,inactive,inactive
c1ccc(C2CC2)c(OCC2=NCCN2)c1,inactive,inactive,inactive,inactive,inactive,inactive,,inactive,inactive,inactive,,inactive,inactive,inactive,inactive,8.41 µM (active),inactive,,
